We go through 31 compounds from PubChem BioAssay (Tox21).

Several values for one entry are separate records, joined by “and”; a condition that tells them apart may be missing. Equal values may be shown once. Activity calls are given as the source filed them. Unless noted, calls follow the shape of the dose curve; as a rule, active = well fitted curve in the direction sought with a large enough effect in the repeat runs; inconclusive = weak or mixed curves; inactive = no such curve, though single readings can be large; an effect the other way counts as inactive or inconclusive.

Test [1] in a line: qHTS assay to identify small molecule antagonists of the thyroid receptor (TR) signaling pathway (AID 743065). Also: nearly all actives have a fitted effect of over 55% in size. Also: potency is read from the fitted curve at half-maximal effect. In short, it runs like this:
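GH3.TRE-Luc rat pituitary cells carrying two TR response elements driving luciferase were plated for 4 h, given compound plus 1 nM T3 (final), and incubated 23.5 h at 37 C. ONE-Glo luminescence measured reporter inhibition; CellTiter-Fluor fluorescence tracked cytotoxicity.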
A general note: qHTS replaces the single test concentration by a dilution series.

For test [2], the system named is thyroid hormone receptor (rat, GH3 cells). Nature of the test: qHTS assay to identify small molecule agonists of the thyroid receptor (TR) signaling pathway (AID 743066; calls by dose curve).
Test [3] in a line: qHTS assay to identify small molecule antagonists of the estrogen receptor alpha (ER-alpha) signaling pathway - cell viability counter screen (AID 743074; calls by dose curve;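 also: HEK293 cells carrying ER-alpha-UAS-bla reporter stimulated with 17beta-estradiol; nearly all actives have a fitted effect of over 45% in size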).
The target of test [4] is Estrogen receptor (Homo sapiens) (UniProt P03372). As to the kind of experiment: qHTS assay to identify small molecule agonists of the estrogen receptor alpha (ER-alpha) signaling pathway (AID 743075; calls by dose curve;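 also: HEK293 GripTite cells with ER-alpha and UAS-driven beta-lactamase reporter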; also: potency is read from the fitted curve at half-maximal effect).
The target is the same in test [5]. Nature of the test: qHTS assay to identify small molecule agonists of the estrogen receptor alpha (ER-alpha) signaling pathway using the BG1 cell line (AID 743079). Also: nearly all actives have a fitted effect of over 20% in size. Also: potency is read from the fitted curve at half-maximal effect. The conditions noted are these: BG1Luc4E2 cells, ERE-luciferase agonist, 22 h; activation: at 70.3 µM (top of the series).
Test [6] in a line: qHTS assay to identify small molecule antagonists of the estrogen receptor alpha (ER-alpha) signaling pathway using the BG1 cell line (AID 743080; calls by dose curve;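 also: BG1 cells stimulated with 17beta-estradiol alongside compound; nearly all actives have a fitted effect of over 25% in size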; also: potency is read from the fitted curve at half-maximal effect). In short, it runs like this:
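Quantitative HTS on the Tox21 10K library: BG1 cells with endogenous ER-alpha and ERE-luciferase reporter, 17beta-estradiol stimulation, 21.5 h compound exposure, luminescence endpoint with parallel fluorescence cytotoxicity counter-read.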

Test [7] in a line: qHTS assay to identify small molecule antagonists of the estrogen receptor alpha (ER-alpha) signaling pathway using the BG1 cell line - cell viability counter screen (AID 743081).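 Also: compound given together with 17beta-estradiol as the ER stimulus; nearly all actives have a fitted effect of over 45% in size.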
The next test has as its target Aromatase (Homo sapiens) (UniProt P11511). Nature of the test: qHTS assay to identify aromatase inhibitors (AID 743083). Also: nearly all actives have a fitted effect of over 55% in size.
A short description of test [8]: qHTS assay to identify aromatase inhibitors - cell viability counter screen (AID 743084).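 Also: cells stimulated with testosterone during compound exposure; nearly all actives have a fitted effect of over 55% in size.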
For test [9], the target named is Estrogen receptor (Homo sapiens) (UniProt P03372). As to the kind of experiment: qHTS assay to identify small molecule antagonists of the estrogen receptor alpha (ER-alpha) signaling pathway (AID 743069; active = well fitted curve in the direction sought with a large enough effect in the signal ratio in the repeat runs, not every such curve was filed as active; inconclusive = weak or mixed curves, or effect the other way; inactive = no such curve, though single readings can be large or run the other way; the % refers to the signal ratio). In short, it runs like this:
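Estradiol-stimulated ER-alpha-UAS-bla HEK293 cells, 18 hr compound exposure at 37C. LiveBLAzer B/G substrate, 2 hr RT, fluorescence read.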

Chain of Estrogen receptor (Homo sapiens) (P03372 whole entry, looked up): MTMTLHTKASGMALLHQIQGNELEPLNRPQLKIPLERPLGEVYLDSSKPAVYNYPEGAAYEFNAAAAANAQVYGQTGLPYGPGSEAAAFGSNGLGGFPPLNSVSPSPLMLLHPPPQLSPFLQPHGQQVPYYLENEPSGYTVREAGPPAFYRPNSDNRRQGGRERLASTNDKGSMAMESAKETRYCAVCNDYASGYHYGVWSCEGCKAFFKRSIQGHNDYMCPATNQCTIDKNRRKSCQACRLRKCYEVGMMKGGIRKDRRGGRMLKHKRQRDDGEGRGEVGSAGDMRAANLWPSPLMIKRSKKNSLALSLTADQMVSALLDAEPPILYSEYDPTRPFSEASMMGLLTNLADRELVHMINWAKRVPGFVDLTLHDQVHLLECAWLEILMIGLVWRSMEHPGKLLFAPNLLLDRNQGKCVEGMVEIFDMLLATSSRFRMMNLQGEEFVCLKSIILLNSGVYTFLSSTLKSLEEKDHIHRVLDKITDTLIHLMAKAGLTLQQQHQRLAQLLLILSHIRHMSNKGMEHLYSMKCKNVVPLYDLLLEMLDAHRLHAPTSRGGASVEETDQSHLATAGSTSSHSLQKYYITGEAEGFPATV
Chain of Aromatase (Homo sapiens) (P11511 whole entry, looked up): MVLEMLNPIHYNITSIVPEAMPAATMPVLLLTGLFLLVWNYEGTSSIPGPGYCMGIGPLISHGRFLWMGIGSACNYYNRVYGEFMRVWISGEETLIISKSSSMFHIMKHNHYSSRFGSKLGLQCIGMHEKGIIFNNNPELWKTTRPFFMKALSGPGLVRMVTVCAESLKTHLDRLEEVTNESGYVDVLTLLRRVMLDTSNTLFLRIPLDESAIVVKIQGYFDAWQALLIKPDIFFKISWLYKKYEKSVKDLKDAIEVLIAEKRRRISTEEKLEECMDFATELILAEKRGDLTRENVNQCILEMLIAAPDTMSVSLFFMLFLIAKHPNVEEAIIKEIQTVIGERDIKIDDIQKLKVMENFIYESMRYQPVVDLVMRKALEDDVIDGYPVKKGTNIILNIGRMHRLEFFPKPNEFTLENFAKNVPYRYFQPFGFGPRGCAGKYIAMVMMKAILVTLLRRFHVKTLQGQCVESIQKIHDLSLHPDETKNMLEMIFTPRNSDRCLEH

`CCOC(=O)CC(=O)C(=O)OCC`: the Potency result in test [1], in [3], in [4], in [5], in test [6] and in test [7] was “inactive” in each case. In addition, the Potency result in the test with Aromatase (Homo sapiens) is “inactive”. In addition, in [2], the outcome was inactive.
On to `Oc1cc(O)c(Cl)cc1Cl`, for which the Potency entry in test [1], in test [3], in [4], in [5], in test [6] and in test [7] was “inactive” in each case. Further, the Potency result (with Aromatase (Homo sapiens); in test [8]) was “inactive” each time. The outcome in [2] was inactive.
Turning to `CCC(Cc1ccccc1)(C(=O)c1ccc(N2CCOCC2)cc1)N(C)C` (stereo unspecified), the Potency entry (in test [1]; in [9]; in [3]; in test [7]; with Aromatase (Homo sapiens); in test [8]) was “inactive” throughout. Further, in test [2], the compound was classed as inactive. The Potency in test [4] was 49 µM [inconclusive] (active).
Turning to `O=C(CCC1CCN(Cc2ccccc2)CC1)c1ccc2c(c1)NCCCC2`, the Potency in [1] is 11.9 µM (active). Further, the call in test [2] was inactive. For the same compound, the Potency entry in test [9] and in test [4] was “inactive” in each case.
`COc1cc2[nH]c(=O)[nH]c(=O)c2cc1OC`: the Potency result in test [1], in [9], in [3], in [4], in test [6] and in test [7] was “inactive” in each case. Further, the Potency entry (with Aromatase (Homo sapiens); in test [8]) was “inactive” each time. Moreover, the compound was classed as inactive in [2].
Take `Brc1cc(-c2ccc(Br)c(Br)c2Br)cc(Br)c1Br`: in test [1], the Potency was 26.9 µM (active). For the same compound, in [2], the compound was called inactive. The Potency entry (in [3]; in test [4]; in test [5]; in test [7]; with Aromatase (Homo sapiens); in test [8]) was “inactive” each time.
`CCCCC(=O)O[C@]1(C(=O)CO)CC[C@H]2[C@@H]3CCC4=CC(=O)CC[C@]4(C)[C@H]3[C@@H](O)C[C@@]21C`: the Potency result (in test [1]; in test [3]; in [5]; in test [7]; with Aromatase (Homo sapiens); in test [8]) was “inactive” throughout. Moreover, the compound was called inactive in test [2].
Turning to `CCCCCCOC(=O)CCCCCCCC(=O)OCCCCCC`, the Potency result in [1], in test [3] and in test [7] was “inactive” in each case. Also, the call in test [2] was inactive.
With `CCn1nc(C)c2c1C(=O)NCC(c1ccc(O)cc1)=N2`, the Potency entry in test [1], in test [3], in test [4], in [5], in test [6] and in test [7] was “inactive” throughout. For the same compound, the Potency entry (with Aromatase (Homo sapiens); in [8]) was “inactive” in each case. Besides, the result in test [2] was inactive.
Regarding `O=C(CCCCCCC(=O)Nc1ccccc1)NO`, the Potency is 2.11 µM (active) and 2.66 µM (active) in [1]; 5.96 µM (active) and 4.22 µM (active) in test [6]. For the same compound, the outcome in test [2] was inactive. Further, the Potency result in test [3], in [4] and in test [7] was “inactive” throughout.
Take `Nc1nccs1`: the Potency entry (in test [1]; in [3]; in [7]; with Aromatase (Homo sapiens); in test [8]) was “inactive” in each case. Further, in test [2], the result was inactive.
With `CC(C)(CCl)c1ccccc1`, the Potency result (in test [1]; in test [3]; in test [4]; in [5]; in test [7]; in the test with Aromatase (Homo sapiens)) was “inactive” each time. Also, in [8], the Potency result was “inactive”. The result in [2] was inactive.
Take `CC(C)c1nnc2ccc(-c3ocnc3-c3cc(F)ccc3F)cn12`: the Potency entry (in test [1]; in test [3]; in test [4]; in [7]; in the test with Aromatase (Homo sapiens); in test [8]) was “inactive” in each case. The compound was called inactive in test [2].
Turning to `CCCCC(=O)O[C@]1(C(=O)CO)[C@@H](C)C[C@H]2[C@@H]3CCC4=CC(=O)C=C[C@]4(C)[C@@]3(F)[C@@H](O)C[C@@]21C`, the Potency in [1] is 61.1 µM (active). The call in test [2] was inactive. Moreover, the Potency entry (in test [3]; in [4]; in test [7]; with Aromatase (Homo sapiens); in test [8]) was “inactive” throughout.
For the compound `CC1C2CC(CC2C2CCCC(O)C2)C1(C)C` (stereo unspecified), the Potency result in test [1], in test [3] and in test [7] was “inactive” throughout. The result in test [2] was inactive.
On to `COc1ccc(CCC(=O)c2c(O)cc(O[C@@H]3O[C@H](CO)[C@@H](O)[C@H](O)[C@H]3O[C@@H]3O[C@@H](C)[C@H](O)[C@@H](O)[C@H]3O)cc2O)cc1O`, for which the Potency result in [1], in [3], in test [4], in test [5], in test [6] and in [7] was “inactive” each time. The Potency result (with Aromatase (Homo sapiens); in [8]) was “inactive” each time. For the same compound, the compound was classed as inactive in [2].
With `COCc1c(C(C)C)nc(C(C)C)c(/C=C/[C@@H](O)C[C@@H](O)CC(=O)O)c1-c1ccc(F)cc1`, the Potency in test [1] and in [5] was 11.9 µM (active) in each case. Besides, the call in test [2] was inactive. Further, the Potency entry in test [3], in test [7] and in [8] was “inactive” each time.
For `Cc1ccc(S(=O)(=O)NC2CCCCC2)cc1`, the Potency entry (in [1]; in [3]; in test [4]; in test [7]; with Aromatase (Homo sapiens)) was “inactive” each time. The call in test [2] was inactive.
With `CCCCC(CC)CNCC(CC)CCCC` (stereo unspecified), the Potency result in test [1], in [3] and in [7] was “inactive” throughout. Further, in test [2], the compound was called inactive.
`CCCCCC=CCC=CCCCCCCCC(=O)OCC`: the Potency entry (in [1]; in [3]; in test [4]; in [5]; in test [7]; with Aromatase (Homo sapiens)) was “inactive” in each case. Further, the Potency entry in test [8] was “inactive”. Further, the compound was called inactive in [2].
`O=Cc1c(Cl)cccc1Cl`: the Potency result (in [1]; in [3]; in test [4]; in test [5]; in test [7]; with Aromatase (Homo sapiens)) was “inactive” in each case. In addition, the Potency entry in test [8] is “inactive”. Also, the compound was classed as inactive in test [2].
Consider `O=S(=O)(c1ccccc1)c1ccc(Cl)cc1`, for which the Potency result (in test [1]; in test [3]; in test [4]; in test [7]; with Aromatase (Homo sapiens); in [8]) was “inactive” each time. For the same compound, the call in [2] was inactive. In test [6], the Potency is 68.6 µM (active).
With `CC(=O)OCC(=O)[C@H]1CC[C@H]2[C@@H]3CCC4=CC(=O)CC[C@]4(C)[C@H]3CC[C@]12C`, the Potency was 13.3 µM (active) in test [1] and 4.22 µM (active) in test [5]. Also, the outcome in test [2] was inactive. Besides, the Potency entry (in [3]; in [4]; in test [7]; in the test with Aromatase (Homo sapiens); in [8]) was “inactive” throughout.
With `CCCOC(=O)c1ccc(N)cc1`, the Potency result (in [1]; in test [3]; in [4]; in test [7]; with Aromatase (Homo sapiens); in test [8]) was “inactive” throughout. In addition, the compound was classed as inactive in test [2].
With `CCCCCCCC/C=C\CCCCCCCC(=O)OC`, the Potency entry (in test [1]; in test [3]; in [7]; in the test with Aromatase (Homo sapiens); in test [8]) was “inactive” in each case. Besides, in test [2], the compound was classed as inactive.
Take `CCCC(=O)O[C@]1(C(=O)COC(=O)CC)CC[C@H]2[C@@H]3CCC4=CC(=O)CC[C@]4(C)[C@H]3[C@@H](O)C[C@@]21C`: the Potency result (in [1]; in test [3]; in test [4]; in test [7]; with Aromatase (Homo sapiens); in [8]) was “inactive” throughout. Also, in test [2], the call was inactive.
Take `O=C(NCCCN1CCOCC1)c1ccc(Cl)cc1`: the Potency entry (in test [1]; in test [3]; in [4]; in test [5]; in test [7]; with Aromatase (Homo sapiens)) was “inactive” in each case. Moreover, in test [8], the Potency entry is “inactive”. For the same compound, the compound was classed as inactive in test [2].
As to `Cc1occc1C(=O)Nc1ccc(C(=O)N2CCC(F)(F)/C(=C\C(=O)N3CCC(N4CCCCC4)CC3)c3ccccc32)cc1`, in [1], the Potency was 19.1 µM (active). In test [2], the outcome was inactive. The Potency entry in [3], in test [4] and in test [8] was “inactive” throughout.
In the case of `CC1=CC(=O)CC(C)(C)C1(O)/C=C/C(C)=C\C(=O)O` (stereo unspecified), the Potency entry (in [1]; in test [3]; in test [7]; with Aromatase (Homo sapiens); in [8]) was “inactive” in each case. The compound was called inactive in [2].
With `COC(OC)(C(=O)c1ccccc1)c1ccccc1`, the Potency entry (in test [1]; in test [3]; in [7]; in the test with Aromatase (Homo sapiens); in test [8]) was “inactive” in each case. In [2], the call was inactive. The Potency in test [4] is 0.0123 µM [inconclusive] (active); in [5], 4.32 µM (active).
`O=[N+]([O-])c1cccc(S(=O)(=O)NCCNS(=O)(=O)c2cccc([N+](=O)[O-])c2)c1`: the Potency entry (in test [1]; in test [3]; in test [4]; in test [5]; in [7]; with Aromatase (Homo sapiens)) was “inactive” in each case. In test [8], the Potency entry was “inactive”. The call in test [2] was inactive.
